Screens from PubChem BioAssay.
Mtb FBA inh = Mtb FBA enzyme inhibitors, primary screen, biochemical, fluorescence, strain H37Rv | inhibition, % at 1 µM | 360,000 tested, 2.3% active | purified M. tuberculosis FBA, fluorescence read-out | Fructose-bisphosphate aldolase (Mycobacterium tuberculosis (strain ATCC 25618 / H37Rv)), … | AID 588726, 2011; in the data active means inhibition above about 27%;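 further: 0% = vehicle and 100% = reference inhibitor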
RecA intein inh = Mtb RecA intein splicing inhibitors, primary screen, biochemical, fluorescence, HTS; cell-free RecA intein splicing; AID 2221, 2009; Protein RecA (Mycobacterium tuberculosis (strain ATCC 25618 / H37Rv)), P9WHJ3; inhibition, % (test concentration not listed); 290,000 tested, 0.75% active; in the data active means inhibition above about 30%;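 further: 0% = vehicle wells and 100% = reference inhibitor control wells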
Target sequence (P9WHJ3 whole entry, looked up): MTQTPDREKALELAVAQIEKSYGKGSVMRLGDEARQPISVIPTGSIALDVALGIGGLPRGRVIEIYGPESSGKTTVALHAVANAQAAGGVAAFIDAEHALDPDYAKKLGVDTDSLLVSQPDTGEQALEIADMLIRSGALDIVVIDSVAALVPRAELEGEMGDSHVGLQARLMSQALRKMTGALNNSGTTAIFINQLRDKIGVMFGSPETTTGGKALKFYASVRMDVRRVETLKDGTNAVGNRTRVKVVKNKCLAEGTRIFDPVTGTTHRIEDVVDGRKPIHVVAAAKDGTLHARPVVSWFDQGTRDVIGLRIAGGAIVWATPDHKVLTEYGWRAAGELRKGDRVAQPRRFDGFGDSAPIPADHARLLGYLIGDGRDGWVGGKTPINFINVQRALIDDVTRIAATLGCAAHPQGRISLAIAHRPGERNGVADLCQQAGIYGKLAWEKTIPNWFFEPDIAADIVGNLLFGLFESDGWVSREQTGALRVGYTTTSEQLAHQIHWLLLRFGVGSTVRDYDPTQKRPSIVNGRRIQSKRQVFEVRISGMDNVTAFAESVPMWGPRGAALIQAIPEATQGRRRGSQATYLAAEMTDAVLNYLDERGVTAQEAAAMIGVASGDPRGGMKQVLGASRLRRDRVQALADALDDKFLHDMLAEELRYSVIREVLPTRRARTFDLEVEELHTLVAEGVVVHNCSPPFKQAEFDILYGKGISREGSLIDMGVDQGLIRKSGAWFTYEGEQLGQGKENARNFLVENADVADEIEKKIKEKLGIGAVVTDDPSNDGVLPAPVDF
SARS 3CLpro inh = SARS-CoV 3CLpro protease inhibitors, primary screen, biochemical, quenched FRET. Replicase polyprotein 1ab (Severe acute respiratory syndrome coronavirus), P0C6X7. recombinant SARS-CoV 3CLpro, quenched FRET peptide cleavage. inhibition, % at 6 µM. 290,000 tested, 0.14% active; in the data active means inhibition above about 12%
GDH-TPI counter = GDH-TPI coupling enzyme inhibitors, primary screen, artefact control for M. tuberculosis FBA inhibitor project, biochemical, absorbance, full deck. GDH-TPI coupled enzyme counterscreen, NADH absorbance. 360,000 tested, 1.2% active. inhibition, % at 4.8 µM;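 further: 0% = DMSO wells and 100% = wells lacking the enzyme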
VHR inh abs = VHR1 phosphatase inhibitors, primary screen, biochemical, absorbance, uHTS | Dual specificity protein phosphatase 3 (Homo sapiens), P51452 | 290,000 tested, 0.52% active | inhibition, % at 13.3 µM | recombinant VHR phosphatase, pNPP absorbance; in the data active means inhibition above about 50%
CCHF vOTU inh = CCHFV vOTU protease inhibitors, primary screen, biochemical, Pep-AMC substrate, fluorescence; 370,000 tested, 0.55% active; Crimean-Congo hemorrhagic fever virus L polyprotein viral ovarian tumor (vOTU) protease …; inhibition, % at 11.5 µM; further: 0% = vehicle wells with enzyme and 100% = no enzyme wells
The depositor's hits bear a star. Compounds with a hit are over-represented: about 4.7% of the library has one in this group of screens. Unless noted, no stated cut-off is given here; in the data, active means inhibition above about 30%; inactive means the rest.

c1ccc(N/N=C2\CCCc3ccccc32)nc1 was read as Mtb FBA inh -4, RecA intein inh 2, SARS 3CLpro inh -1, GDH-TPI counter 32*, VHR inh abs 5 and CCHF vOTU inh 16.
`Cc1cc(N2CCN(S(C)(=O)=O)C[C@@H]2C)ccc1N1CCN(Cc2ccccc2)[C@@H](C)C1` gave CCHF vOTU inh 10.
Screening COC(=O)Cc1c(C)c2ccc(OCC(=O)N3CCOCC3)cc2oc1=O returned Mtb FBA inh 123*, RecA intein inh 1, SARS 3CLpro inh -9, GDH-TPI counter 26, VHR inh abs 7 and CCHF vOTU inh -39.
O=c1oc2cc(O)ccc2cc1S(=O)(=O)c1ccccc1 was read as Mtb FBA inh active, RecA intein inh inactive, SARS 3CLpro inh 2, GDH-TPI counter 15, VHR inh abs -10 and CCHF vOTU inh -368.
For Cc1ccc(NC(=O)C(=O)NCCN2CCN(S(C)(=O)=O)CC2)cc1C the results were Mtb FBA inh -1, RecA intein inh 2, SARS 3CLpro inh 6, GDH-TPI counter -8, VHR inh abs 31 and CCHF vOTU inh -13.
`COc1cccc(-c2cc(C(=O)Nc3nc4ccccc4s3)c3ccccc3n2)c1` gave Mtb FBA inh 4, RecA intein inh 22, SARS 3CLpro inh 1, GDH-TPI counter 33*, VHR inh abs 10 and CCHF vOTU inh -12.
CC(NC(=O)/C(C#N)=C/c1ccc(OCC(=O)O)cc1)c1ccccc1 (stereo unspecified) was read as Mtb FBA inh -2, SARS 3CLpro inh 1, GDH-TPI counter 37*, VHR inh abs -3 and CCHF vOTU inh -8.
Screening CN(Cc1ccccc1)S(=O)(=O)c1ccc(Cl)c(C(=O)N2CCOCC2)c1 returned Mtb FBA inh 1, GDH-TPI counter 8 and CCHF vOTU inh -5.
`O=c1cn[nH]c2ccccc12` gave Mtb FBA inh 8, RecA intein inh 2, SARS 3CLpro inh -5, GDH-TPI counter 9, VHR inh abs 9 and CCHF vOTU inh 4.
For Cc1ccccc1NCC(=O)N/N=C/c1c(C)c(C(=O)c2ccc(Cl)cc2)n2ccccc12 the results were Mtb FBA inh -5, RecA intein inh 3, SARS 3CLpro inh 2, GDH-TPI counter 32*, VHR inh abs 6 and CCHF vOTU inh -12.
COc1ccc(C2=NC(=O)NC2c2ccc(OC)cc2)cc1 (stereo unspecified) was read as Mtb FBA inh 13, RecA intein inh -1, SARS 3CLpro inh 1, GDH-TPI counter -14, VHR inh abs 4 and CCHF vOTU inh -3.
For COC(=O)[C@H]1C[C@@]2(Oc3ccc(Br)cc3)c3ccccc3N(C(=O)OC(C)(C)C)[C@H]2N1C(=O)OC(C)(C)C the results were CCHF vOTU inh 14.
`CC(=O)Nc1ccc(NC(=O)C(C)OC(=O)c2ccccc2NS(=O)(=O)c2cccs2)cc1` (stereo unspecified) gave Mtb FBA inh 6, RecA intein inh 3, SARS 3CLpro inh 1, GDH-TPI counter -3, VHR inh abs 8 and CCHF vOTU inh -8.
COc1ccc(/C=N/NC(=O)c2ccc3ccccc3c2)cc1OS(=O)(=O)c1ccc(NC(C)=O)cc1 was read as Mtb FBA inh 1, RecA intein inh 0, SARS 3CLpro inh 3, GDH-TPI counter 36*, VHR inh abs 23 and CCHF vOTU inh -27.
For Cc1ccc(NC(=O)Cn2cnc3c(NCc4ccccc4)ncnc32)cc1C the results were Mtb FBA inh -2, GDH-TPI counter -10 and CCHF vOTU inh -1.
`N#CCc1ccc(NC(=O)/C=C/c2ccc([N+](=O)[O-])o2)cc1` gave Mtb FBA inh -1, RecA intein inh 8, SARS 3CLpro inh 3, GDH-TPI counter 34* and VHR inh abs 5.
For CN1c2ccccc2C(=O)NC1c1ccc(Cl)cc1 (stereo unspecified) the results were Mtb FBA inh 15, RecA intein inh -9, SARS 3CLpro inh -2, GDH-TPI counter -2, VHR inh abs 9 and CCHF vOTU inh -46.
`COc1ccc2c(c1)oc(=O)c1cc(OC)ccc12` gave Mtb FBA inh 138*, RecA intein inh -3, SARS 3CLpro inh 3, GDH-TPI counter -1, VHR inh abs 26 and CCHF vOTU inh -53.
For COc1ccc(CC(=O)NNC(=O)c2cc(C)oc2C)cc1OC the results were Mtb FBA inh 0, RecA intein inh 1, GDH-TPI counter -3 and CCHF vOTU inh -4.
`CC1=CC(c2ccc(Cl)cc2)n2nc(NC(=O)c3ccccc3)nc2N1` (stereo unspecified) gave Mtb FBA inh 15, RecA intein inh 1, SARS 3CLpro inh 5, GDH-TPI counter 10, VHR inh abs 19 and CCHF vOTU inh -4.
COCCCNc1ccn2nc(-c3ccc(OCc4ccccc4)cc3)cc2n1 was read as Mtb FBA inh 8, GDH-TPI counter 8 and CCHF vOTU inh 22.
`c1ccc(-c2csc(Nc3ncccn3)n2)cc1` gave Mtb FBA inh 3, RecA intein inh 2, SARS 3CLpro inh 5, GDH-TPI counter -1, VHR inh abs 55* and CCHF vOTU inh 6.
Screening Cc1ccsc1/C=C(\CC(=O)O)c1nc2ccccc2o1 returned Mtb FBA inh 3, RecA intein inh 0, SARS 3CLpro inh -1, GDH-TPI counter 44*, VHR inh abs 5 and CCHF vOTU inh 16.
Screening Cc1cc(OCc2cn(CC(=O)c3ccc(O)cc3)nn2)ccc1[N+](=O)[O-] returned Mtb FBA inh 0, GDH-TPI counter 41* and CCHF vOTU inh 6.
Screening O=C(CN1CCN(Cc2ccccc2Cl)CC1)N/N=C\c1ccccc1F returned CCHF vOTU inh 3.
For CCC(NC(=O)NC1=NCCS1)(C(F)(F)F)C(F)(F)F the results were Mtb FBA inh 1, RecA intein inh 0, SARS 3CLpro inh 1, GDH-TPI counter -4, VHR inh abs 57* and CCHF vOTU inh 13.
For CCOc1ccc2c(C)c(C)c(=O)oc2c1OCC the results were Mtb FBA inh 15, RecA intein inh -2, SARS 3CLpro inh -3, GDH-TPI counter 8, VHR inh abs 12 and CCHF vOTU inh -5.
Screening COc1ccc(/C=N/NC(=O)c2cccs2)c2ccccc12 returned Mtb FBA inh 1, GDH-TPI counter 32* and CCHF vOTU inh 2.
